Screens as filed in PubChem.
DT40 TDP1 no CPT: qHTS for Inhibitors of human tyrosyl-DNA phosphodiesterase 1 (TDP1): qHTS in cells in absence of CPT | DT40 Tdp1-/- hTDP1 cells, no CPT, ATP luminescence, 48 h | Potency, µM (top dose mostly 46.2 µM), for inactives: at the top dose activity change, negative = growth inhibition, most hits filed as inhibitors | 15% of 420,000 active; note: % is set by controls: 0 for no effect and ±100 for the full control effect; nearly all actives have a fitted effect of over 55% in size
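A cellular qHTS used chicken DT40 cells lacking endogenous Tdp1 but carrying stably transfected human TDP1. Compounds were applied without camptothecin, and cell growth kinetics were judged by ATP-dependent luminescence after ≥48 hr.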
HT1080 IDH1KD tx: kills HT-1080 cells with IDH1 knockdown | HT-1080 IDH1 knockdown viability, ATP luminescence, 48 h | Potency, µM (doses to about 46.1 µM), for the others: at the top dose activity, negative = toxicity, hits mostly cytotoxic | 2% of 360,000 active | AID 686971;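 note: 0% = DMSO wells and -100% = cell-free medium wells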
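CellTiter-Glo luminescence after 48 h compound exposure at 37 degrees C of IDH1-knockdown HT-1080 cells in 5% FBS RPMI. %Activity scaled between DMSO wells and cell-free media wells, with curves fitted and assigned curve classes.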
HT1080-NT tox: kills 2HG-producing HT-1080-NT fibrosarcoma cells; 1.6% of 360,000 active; HT-1080-NT fibrosarcoma viability, CellTiter-Glo ATP luminescence, 48 h; Potency, µM (top dose mostly 46.1 µM), without a hit: top-dose activity, negative = less viability, hits mostly cytotoxic;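 note: NT is the 2HG producing partner of a matched IDH1 knockdown line; 0% = DMSO-treated cells and -100% = media-only wells without cells; nearly all actives have a fitted effect of over 55% in size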
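HT-1080-NT; 750 cells/well; 5% FBS RPMI; 48 h compound, 37 degrees C; CellTiter-Glo luminescence; curve fitting and curve-class assignment.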
TDP1 cell CPT: DT40-hTDP1 cell growth loss with CPT; chicken DT40 Tdp1-/-;hTDP1 cells + 20 nM CPT, ATP luminescence, 48 h; Potency, µM (series often up to 46.2 µM), without a hit: at the highest dose activity change, negative = growth inhibition, hits mostly inhibitors; 12% of 420,000 active; note: % is set by controls: 0 for no effect and ±100 for the full control effect; nearly all actives have a fitted effect of over 55% in size
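Cell growth measured by CellTiter-Glo luminescence after a minimum 48 h, 37 C compound exposure with 20 nM CPT in Tdp1-knockout DT40 cells stably expressing hTDP1, seeded 400/well; qHTS titration format.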
TGFb inhibitor: inhibitors of TGF-b signaling; 1.2% of 410,000 active; Potency, µM (top dose mostly 46.1 µM), inactives show at the top dose activity, negative = inhibition, hits mostly inhibitors; HepG2 CAGA-GFP TGF-b/SMAD3 reporter, GFP fluorescence, 18 h; TGF-beta stimulated, 500 pg/mL final; note: % is set by controls: 0 for no effect and ±100 for the full control effect; nearly all actives have a fitted effect of over 65% in size
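Per well, imaged GFP fluorescence of HEPG2 CAGA-GFP cells gives the signal; cells get compound, then TGF-beta (500 pg/mL final), 18 h at 37 degrees C; %Activity versus -TGF-beta and +DMSO controls.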
HepG2 viability: HepG2 cytotoxicity, counter-screen for TGF-b inhibitors; HepG2 CAGA-GFP viability, ATP luminescence, 18 h; Potency, µM (highest dose often 46.1 µM), inactives show top-dose activity change, negative = cytotoxicity, most hits filed as cytotoxic; 0.76% of 410,000 active
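HepG2 CAGA-GFP cells (1000/well, DMEM with 1% FBS) received compound, then TGF-beta at 500 pg/mL final, and were incubated 18 hours at 37 degrees C. Viability was read by CellTiter-Glo luminescence. Media-only wells were set as complete cell-killing and DMSO as no toxicity.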
* marks the source's active call; other numbers are inactive results; ? = inconclusive; · = not tested or not shown. Rows were chosen to be rich in hits. Some 17% of all compounds tested hit in one or more screens of this group. Calls come from the whole dose curve; as a rule, active = well fitted curve in the direction sought with a large enough effect; inconclusive = small, poorly fitted or top-dose-only effect, or another doubt; inactive = no such curve, though single readings can be large; an effect the other way counts as inactive or inconclusive. Potency is the fitted concentration of half-maximal effect.

SMILES | DT40 TDP1 no CPT | HT1080 IDH1KD tx | HT1080-NT tox | TDP1 cell CPT | TGFb inhibitor | HepG2 viability
O=C(CSc1nnc(-c2ccccc2F)n1C1CCCCC1)N1CCCC1 | -23.4% | 14.6% | 6.2% | -24.0% | 1.4% | -9.6%
CCC(=O)N/C(N)=N/c1nc(C)c2cc(C)c(C)cc2n1 | ? | 1.8% | 6.8% | -20.9% | 19.2% | 23.7%
COc1ccc([C@H]2/C=C\CN(C(=O)C3CC3)[C@@H](C)C(=O)N2Cc2ccc(F)cc2)cc1 | 11.6µM* | 20.3% | 9.3% | 23.1µM* | -13.2% | -21.0%
CCOc1ccc(CCNC(=O)Cn2c(=O)c3cccn3c3cccnc32)cc1 | 1.1% | 6.8% | -0.9% | ? | -4.6% | 0.4%
CCOC(=O)c1ccc(Nc2nc(C(=O)OCC)nc3ccccc23)cc1 | 2.59µM* | ? | -23.3% | 5.8µM* | 0.0% | -24.7%
CCn1cc(/C=C(\NC(=O)c2ccc(OC)c(OC)c2)C(=O)N2CCN(C)CC2)c2ccccc21 | 7.9% | 2.6% | -0.1% | ? | -2.6% | 3.5%
CCOc1cc(C=C(C#N)C#N)ccc1Oc1ccc([N+](=O)[O-])cn1 | 13µM* | -2.6% | -0.3% | 18.4µM* | ? | 11.5%
Cc1ccc(-n2nc(C(=O)N3CCCCC3)c(=O)n(C)c2=O)cc1 | -7.7% | · | · | 2.5% | -7.7% | -38.6%
CCN(c1ccccc1)S(=O)(=O)c1nnc(NC(=O)COc2cccc(C)c2)s1 | 0.8% | · | · | 4.8% | ? | -28.4%
CC(=O)c1ccc(N2CCN(C(=O)c3cn(C)c(=O)c4c3c3ccccc3n4C)CC2)cc1 | 23.1µM* | · | · | ? | 11.9% | -26.3%
COc1ccc(OC)c(NC(=O)CCCCCn2nnc3ccccc3c2=O)c1 | ? | 0.0% | -0.9% | ? | -0.6% | 3.8%
Cc1c(Cl)cccc1NC(=S)NCc1ccco1 | -27.1% | -0.8% | ? | -30.5% | -16.0% | -3.6%
CCOC(=O)c1c(NC(=O)COC(=O)/C=C/c2ccco2)sc2c1CC(C)(C)NC2(C)C | 5.8µM* | -4.3% | 1.5% | ? | ? | -38.8%
CCC(C(=O)NCc1ccccc1)n1nc(C)c2sc3ccccc3c2c1=O (stereo not drawn) | ? | · | · | ? | 3.1% | -2.3%
CCN(CC)Cc1nc2c(c(=O)[nH]1)C1(CCCC1)Cc1ccccc1-2 | ? | -20.8% | 9.0% | 20.6µM* | -2.6% | -3.8%
CC(=O)c1c(C)[nH]c(C(=O)Nc2cccc(S(=O)(=O)N(C)C)c2)c1C | ? | -3.7% | -0.1% | ? | 3.0% | -5.1%
CC(=O)c1c(C)[nH]c(C(=O)OCc2csc(CC(=O)Nc3ccccc3C)n2)c1C | 9.2µM* | -4.8% | -1.5% | 18.4µM* | -23.8% | -13.1%
Cc1ccc(NS(=O)(=O)c2ccc(-n3cccn3)cc2)cc1C | ? | -17.8% | -1.2% | ? | ? | 1.5%
COc1cc(/C=C2\N=C(C)OC2=O)cc(Cl)c1OC(C)=O | ? | 2.4% | 3.3% | 14.6µM* | 1.2% | -1.4%
O=C(c1ccccn1)N1CCN(c2cccc(C(F)(F)F)c2)CC1 | -12.5% | 1.8% | 1.5% | -28.1% | 28.3% | 6.2%
O=C1c2ccccc2C(=O)N1CCc1csc(NNc2nc(CCN3C(=O)c4ccccc4C3=O)cs2)n1 | ? | 0.0% | 6.5% | -20.5% | -6.5% | 2.4%
